This passage reports growth results from PubChem BioAssay (NCI).

About 83,000 compounds went through this panel and 20% of them were active in at least one assay; those are over-represented in the sample as a whole.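 Growth was measured after 48 h exposure to one concentration of compound in 96-well plates. Values under 10 count as active.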 Values without a mark were called inactive. Active and inactive are the calls of the source.

The first assay deals with SF-268 CNS. As to the kind of experiment: NCI-60 one-dose screen, 48 h (100 = growth as untreated, 0 = no growth, -100 = all killed). The following applies: 10 µM unless noted.
As for `COc1ccc(/C=C(/C(=O)N2CCCCC2)c2cc(OC)c(OC)c(OC)c2)cc1`, the growth was 50.1%.

As for `COc1ccc(OC)c(Cn2cc3c(c2)-c2oncc2CC3)c1`, the growth is 57.5%.

Consider `COc1ccc(CN2C(=O)/C(=C\C(=O)c3ccc(OCCN4CCCCC4)cc3)c3ccccc32)cc1`, for which the growth is 82.7%.

In the case of `COc1ccc(/C=C2\SC(=O)N(Cc3cc(=O)oc4ccc(OC)cc34)C2=O)cc1`, the growth is 88.8%.

Regarding `O=c1oc2ccc3ccccc3c2cc1-c1ccnc2[nH]c(=S)[nH]c(=O)c12`, the growth is 98.7%.

Regarding `O=C(O)c1occ(Cl)c1Cl`, the growth is 113%.

Regarding `COc1ccc(Cn2cc3c(c2-c2ccccc2)CCc2cnoc2-3)cc1OC`, the growth is 47.1%.

As for `CCCCN(CCCC)CC(O)CN(CC)CC` (stereo unspecified), the growth was 106%.

For the compound `O=C(/C=C/c1c[nH]c2ccccc12)c1cc2ccccc2o1`, the growth is 80.6%.

On to `COc1ccc2sc(-n3nc4nc5n(c(=O)c4c3N)-c3ccccc3Sc3ccccc3-5)nc2c1`, for which the growth was 86.8%.

With `CCOC(=O)NNc1[nH]c(-c2ccc(OC)cc2)cc1C#N`, the growth is 103%.

With `COc1ccc(-c2cn3ccnc3c(-c3ccc4ncn(C5CCCCC5)c4c3)n2)cc1`, the growth is 50.1%.

Turning to `CCOC(=O)C1=NN(c2ccccc2)C2=NC(=O)/C(=C\c3cn(-c4ccccc4)nc3-c3cc4ccccc4o3)C(=O)N12`, the growth was 105%.

On to `O=C(/C=C1\C(=O)N(Cc2ccc([N+](=O)[O-])cc2)c2ccccc21)c1ccc(OCCN2CCCCC2)cc1`, for which the growth was -35.4% (active).

For `NNC(=S)N1N=C(c2cc3ccccc3o2)CC1c1c[nH]c2ccccc12` (stereo unspecified), the growth is 29.6%.

On to `O=C(/C=C1\C(=O)N(Cc2ccccc2)c2ccccc21)c1ccc(OCCN2CCCCC2)cc1`, for which the growth is 73.9%.

With `COc1ccc(CN2C(=O)/C(=C\C(=O)c3ccc(OCCN4CCCC4)cc3)c3ccccc32)cc1`, the growth was 84.3%.

`C[C@@H](c1ccc2c(c1)[nH]c1ccc(Cl)cc12)c1nc2ccccc2[nH]1`: the growth is 87.3%.

For the compound `c1ccc(-c2cn3ccnc3c(-c3ccc4ncn(C5CCCCC5)c4c3)n2)cc1`, the growth was 78.2%.

For `C[C@@H](c1ccc2c(c1)[nH]c1ccc(Cl)cc12)c1nc2ccc(Cl)cc2[nH]1`, the growth is 80.9%.

For `COc1cc(CNC(=O)CCCC/C=C/C(C)C)ccc1OCc1nnc(Nc2ccccc2F)o1`, the growth is 45.5%.

For `Cc1c(CN(C)C)cc(C(C)C)cc1C(C)C`, the growth is 111%.

As for `O=S(=O)(O)c1ccc2c(c1)Sc1cc(S(=O)(=O)O)ccc1O2`, the growth was 112%.

On to `COc1ccc(Cn2cc3c(c2-c2ccccc2)CCc2cnoc2-3)cc1N`, for which the growth was 28.7%.

In the case of `COc1ccc(/C=C(/C(=O)N2CCN(c3ccc(C)cc3)CC2)c2cc(OC)c(OC)c(OC)c2)cc1N`, the growth was 25.6%.

Regarding `C=CCN(C)C`, the growth is 106%.

As for `CCNc1nnc(COc2ccc(CNC(=O)CCCC/C=C/C(C)C)cc2OC)o1`, the growth was 97.1%.

For `COc1ccc2oc(=O)cc(CN3C(=O)S/C(=C\c4ccc(Cl)cc4)C3=O)c2c1`, the growth is 92.2%.

Regarding `CC(C)OC(=O)Nn1cnc2ccccc21`, the growth was 120%.

As for `COc1ccc(Cn2cc3c(c2-c2ccc(OC)cc2)CCc2cnoc2-3)cc1`, the growth is 30.5%.

On to `COc1cc(Cn2ccc3c2-c2oncc2CC3)cc(OC)c1`, for which the growth is 50%.

As to `COc1cccc(Cn2cc3c(c2)-c2oncc2CC3)c1`, the growth was 37.6%.

On to `COc1ccc(C2=C/C(=C\c3ccc(Cl)cc3)C(=O)NN2C(=S)NN)cc1`, for which the growth is 95.8%.

For the compound `COc1ccc(Cn2cc3c(c2)-c2oncc2CC3)cc1OC`, the growth is 33.1%.

On to `COc1ccccc1Nc1nnc(COc2ccc(CNC(=O)CCCC/C=C/C(C)C)cc2OC)o1`, for which the growth was 90.8%.

On to `N=c1c2c(=O)n3c(nc2nc2sc4ccc(Cl)cc4n12)-c1ccccc1Sc1ccccc1-3`, for which the growth is 42.2%.

With `CCCC(=O)NNc1[nH]c(-c2cc(OC)c(OC)c(OC)c2)cc1C(=O)OCC`, the growth is 120%.

With `COc1ccc(Cn2cc3c(c2-c2ccc(O)cc2)CCc2cnoc2-3)cc1`, the growth is 45.5%.

`COc1ccc(OC)c(Cn2cc3c(c2-c2ccccc2)CCc2cnoc2-3)c1`: the growth was 71.8%.

Consider `CCCCCCCCCCCCCCCCCC1=NCCN1CS(=O)(=O)O`, for which the growth is -24.5% (active).

The subject of a further assay is SF-295 CNS. The description is as above. The following applies: 10 µM unless noted.
As for `COc1ccc(/C=C(/C(=O)N2CCCCC2)c2cc(OC)c(OC)c(OC)c2)cc1`, the growth was 14.1%.

As to `COc1ccc(OC)c(Cn2cc3c(c2)-c2oncc2CC3)c1`, the growth is -8.86% (active).

With `COc1ccc(CN2C(=O)/C(=C\C(=O)c3ccc(OCCN4CCCCC4)cc3)c3ccccc32)cc1`, the growth is 91.5%.

With `COc1ccc(/C=C2\SC(=O)N(Cc3cc(=O)oc4ccc(OC)cc34)C2=O)cc1`, the growth was 82.7%.

`O=c1oc2ccc3ccccc3c2cc1-c1ccnc2[nH]c(=S)[nH]c(=O)c12`: the growth is 101%.

Regarding `O=C(O)c1occ(Cl)c1Cl`, the growth is 101%.

In the case of `O=C(/C=C/c1c[nH]c2ccccc12)c1cc2ccccc2o1`, the growth is 91%.

Regarding `COc1ccc2sc(-n3nc4nc5n(c(=O)c4c3N)-c3ccccc3Sc3ccccc3-5)nc2c1`, the growth is 65.8%.

As to `CCOC(=O)NNc1[nH]c(-c2ccc(OC)cc2)cc1C#N`, the growth is 111%.

As for `COc1ccc(-c2cn3ccnc3c(-c3ccc4ncn(C5CCCCC5)c4c3)n2)cc1`, the growth is 7.49% (active).

As to `CCOC(=O)C1=NN(c2ccccc2)C2=NC(=O)/C(=C\c3cn(-c4ccccc4)nc3-c3cc4ccccc4o3)C(=O)N12`, the growth is 108%.

`O=C(/C=C1\C(=O)N(Cc2ccc([N+](=O)[O-])cc2)c2ccccc21)c1ccc(OCCN2CCCCC2)cc1`: the growth was 49.7%.

With `NNC(=S)N1N=C(c2cc3ccccc3o2)CC1c1c[nH]c2ccccc12` (stereo unspecified), the growth was 38.9%.

Regarding `O=C(/C=C1\C(=O)N(Cc2ccccc2)c2ccccc21)c1ccc(OCCN2CCCCC2)cc1`, the growth is 85.6%.

`COc1ccc(CN2C(=O)/C(=C\C(=O)c3ccc(OCCN4CCCC4)cc3)c3ccccc32)cc1`: the growth is 93.9%.

For `C[C@@H](c1ccc2c(c1)[nH]c1ccc(Cl)cc12)c1nc2ccccc2[nH]1`, the growth is 93.5%.

`c1ccc(-c2cn3ccnc3c(-c3ccc4ncn(C5CCCCC5)c4c3)n2)cc1`: the growth is 60.2%.

Regarding `C[C@@H](c1ccc2c(c1)[nH]c1ccc(Cl)cc12)c1nc2ccc(Cl)cc2[nH]1`, the growth was 99.4%.

Consider `COc1cc(CNC(=O)CCCC/C=C/C(C)C)ccc1OCc1nnc(Nc2ccccc2F)o1`, for which the growth is 48%.

For the compound `Cc1c(CN(C)C)cc(C(C)C)cc1C(C)C`, the growth is 116%.

As to `O=S(=O)(O)c1ccc2c(c1)Sc1cc(S(=O)(=O)O)ccc1O2`, the growth was 103%.

On to `COc1ccc(Cn2cc3c(c2-c2ccccc2)CCc2cnoc2-3)cc1N`, for which the growth was -19.7% (active).

Take `COc1ccc(/C=C(/C(=O)N2CCN(c3ccc(C)cc3)CC2)c2cc(OC)c(OC)c(OC)c2)cc1N`: the growth is 15.4%.

As to `C=CCN(C)C`, the growth was 103%.

As for `CCNc1nnc(COc2ccc(CNC(=O)CCCC/C=C/C(C)C)cc2OC)o1`, the growth is 97.1%.

For `COc1ccc2oc(=O)cc(CN3C(=O)S/C(=C\c4ccc(Cl)cc4)C3=O)c2c1`, the growth is 92%.

In the case of `CC(C)OC(=O)Nn1cnc2ccccc21`, the growth is 103%.

Regarding `COc1cc(Cn2ccc3c2-c2oncc2CC3)cc(OC)c1`, the growth is 24.2%.

Consider `COc1cccc(Cn2cc3c(c2)-c2oncc2CC3)c1`, for which the growth is -29.1% (active).

As to `COc1ccc(C2=C/C(=C\c3ccc(Cl)cc3)C(=O)NN2C(=S)NN)cc1`, the growth was 96.3%.

Turning to `COc1ccccc1Nc1nnc(COc2ccc(CNC(=O)CCCC/C=C/C(C)C)cc2OC)o1`, the growth is 88.8%.

For `N=c1c2c(=O)n3c(nc2nc2sc4ccc(Cl)cc4n12)-c1ccccc1Sc1ccccc1-3`, the growth is 5.48% (active).

On to `CCCC(=O)NNc1[nH]c(-c2cc(OC)c(OC)c(OC)c2)cc1C(=O)OCC`, for which the growth is 95.3%.

As to `COc1ccc(Cn2cc3c(c2-c2ccc(O)cc2)CCc2cnoc2-3)cc1`, the growth was -24.6% (active).

As to `COc1ccc(OC)c(Cn2cc3c(c2-c2ccccc2)CCc2cnoc2-3)c1`, the growth was 22.8%.

For `CCCCCCCCCCCCCCCCCC1=NCCN1CS(=O)(=O)O`, the growth was 74.6%.
